# Source: PubChem
# Pf apPOL inh – Pf-apPOL DNA polymerase inhibition; Recombinant Pf-apPOL, molecular beacon fluorescence, 1.5 h; inhibition, % at 10 µM; hit rate 0.25% among 210,000; AID 1794808
# mHTT-CaM PPI inh – mHTT-calmodulin interaction abrogation. P42858. AlphaScreen His-mHTT/GST-CaM binding, luminescence. inhibition, % at 15 µM. hit rate 3.6% among 190,000. AID 1671202;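 note: 0% = both proteins with DMSO and 100% = one protein alone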
# The depositor's hits bear a star; i = inactive; nt = no result shown; ! = not confirmed by another sample. An excerpt weighted towards active compounds, which were near 3.6% of everything screened. Cut-off read from the data, not from the text of the source: active = inhibition above about 50%; inactive = the rest.
SMILES,Pf apPOL inh,mHTT-CaM PPI inh
COc1ccc(N=C2C(=O)Nc3ccc(Cl)cc32)cc1,-4,26
CC(Nc1ccc(Cl)cc1N)c1ccccc1 (stereo not given),-4,98*
COc1ccccc1NC1=CC(=NS(=O)(=O)c2ccc(F)cc2)c2ccccc2C1=O,2,94*
CCc1ccc2c(c1)C(=O)C(=O)N2,-4,21
Cc1cccc(Nc2ccc(NCCNC(=O)c3ccccc3C(F)(F)F)nn2)n1,-8,1
CC(=O)N1CCC(c2ccn3ncc(C(=O)N4CCOCC4)c3c2)CC1,-6,-2
COc1cccc2cc(C(N)=O)c(=Nc3ccc(O)cc3)oc12,-4,99*
CC(=O)c1cc2c(N)c(C(=O)c3ccc(Br)cc3)sc2nc1C,8,-1
O=S(=O)(N=S(=O)(/C=C/c1ccccc1)c1ccccc1)c1ccccc1 (stereo not given),-4,3
O=[N+]([O-])c1ccccc1CN1CCN(C/C=C/c2ccccc2)CC1,-2,29
CCOc1cc(/C=C2/C=C(c3ccc(C)cc3)OC2=O)ccc1O,8,55*
O=C(c1ccccc1Br)N1CCN(c2cccc(Cl)c2)CC1,3,64*!
O=C(Nc1ccc(Br)cc1)c1ccc(F)c(S(=O)(=O)NC2CCCC2)c1,-4,35
O=C(c1nn2c(c1Cl)NC(c1cccs1)CC2C(F)(F)F)N1CCCC1 (stereo not given),-6,12
CN(C)c1ccc(-c2nc3n(n2)C(c2ccc(F)cc2)C2=C(CCCC2=O)N3)cc1 (stereo not given),-2,51*
CCc1ccc(C2=CC(c3cccc(OC)c3OC)n3nnnc3N2)cc1 (stereo not given),-7,-2
CC1=NN(c2cc(Cl)c(S(=O)(=O)O)cc2Cl)C(=O)C1,3,0
Cc1nc(-c2ccc(F)cc2)sc1C(=O)N1CCC(C(C)C(=O)N2CCCC2)CC1 (stereo not given),-4,10
C1CCC(CN2CCNCC2)C1,0,1
CC1=NN(c2ccccc2)C(=O)/C1=C/c1cccc(C(=O)O)c1,0,5
O=c1[nH]nc(SCc2cccc(Oc3ccccc3)c2)c(=O)[nH]1,72*,7
CC(=O)c1c2c(c(C)[nH]c1=O)CCCC2,9,-5
O=C1S/C(=C\c2ccc(O)c([N+](=O)[O-])c2)C(=O)N1c1ccccc1,-7,18
O=C1NC(=O)N(c2ccccc2F)C(=O)/C1=C/c1cn(CC(=O)N2CCCCC2)c2ccccc12,-2,59*
Cc1ccc(C)c(N2CCC(C(=O)Nc3cccc(Cl)c3)C2=O)c1 (stereo not given),-3,-16
SMILES,Pf apPOL inh,mHTT-CaM PPI inh
CCOc1ccc2noc3c2c1C(=O)c1ccccc1-3,-4,11
COc1cccc(NS(=O)(=O)c2cccc3cccnc23)c1,-3,0
CCOc1cc2c(c([N+](=O)[O-])c1)NC(c1ccccc1)C1CC=CC21 (stereo not given),-2,57*
Cc1noc(C)c1S(=O)(=O)Nc1ccc(CN2CCS(=O)(=O)CC2)cc1,-2,nt
COC1CCCCC1Nc1ccc2c(c1)CCC2 (stereo not given),nt,52*
COc1c(C(=O)N2CCOCC2)sc2ccc(F)cc12,-1,-5
CC(=O)c1ccc2c(c1)C1C=CCC1C(c1ccccc1Cl)N2 (stereo not given),3,40
CCC1=NN(C(=O)c2ccc(C)cc2)C(O)(c2ccc(Br)cc2)C1 (stereo not given),20,70*
COc1cc(OC)c(OC)cc1CN1CCN(c2ccccc2OC)CC1,-6,-1
O=C(NCCN1CCN(c2cccc(C(F)(F)F)c2)CC1)C1(n2cccc2)CCCCC1,-5,97*
COc1ccc2c(c1)CN(c1ccc(C)c(Cl)c1)CO2,-4,77*
O=C(NCc1ccccc1)C1CCN(c2nc3ccccc3[nH]2)CC1,0,-6
Fc1ccc(N2COc3ccc(Cl)cc3C2)cc1,-5,50*
O=C(Nc1ccccc1)C1C(c2ccccc2)C1(Cl)Cl (stereo not given),-8,-33
O=C(NC1CC1)C1CCN(C(=O)Nc2cccs2)CC1,-4,15
CCOc1ccc(-c2n[nH]c(C)c2Oc2ccc(F)cc2)c(O)c1,-1,26
COc1ccc(OC)c(NC(=O)c2cn3c(n2)COCC3)c1,-7,19
O=C(NCCO)/C(=C\c1ccc2c(c1)OCO2)NC(=O)c1ccc(Br)cc1,2,0
Cc1ccc(C2CC(C(F)(F)F)n3ncc(C(=O)N4CCc5ccccc5C4)c3N2)cc1 (stereo not given),-5,-2
Cc1cc2c(c(=O)o1)C(c1cccs1)C(C#N)=C(N)O2 (stereo not given),nt,-3
C=CCCC(=O)Nc1ccc2c(c1)C(=O)NCC2,-6,-8
COCC(=O)N1CCCn2nc(-c3cccc(C)c3)cc2C1,-1,-3
CCCC(=O)NC(c1ccccc1)c1ccc2cccnc2c1O (stereo not given),-4,100*
C[C@@H]1CC=C[C@H]2[C@H]1C(=O)N(Cc1ccccc1)[C@H]2c1ccc(-c2ccoc2)cc1F,-7,60*
COc1ccc(Cl)cc1NC(=O)C1CCN(c2nccc3sccc23)CC1,-3,100*
SMILES,Pf apPOL inh,mHTT-CaM PPI inh
O=[N+]([O-])c1cc(N=Cc2c[nH]c3ccccc23)ccc1N=Cc1c[nH]c2ccccc12,-1,32
COc1cc(C(O)C[N+](=O)[O-])ccc1OCc1ccccc1 (stereo not given),-3,9
CCC(NS(=O)(=O)c1ccc(Cl)c([N+](=O)[O-])c1)C12CC3CC(CC(C3)C1)C2 (stereo not given),-4,99*
N#CC1=C(N)Oc2n[nH]c(-c3ccc(Br)cc3)c2C1c1cn[nH]c1-c1ccc(F)cc1 (stereo not given),0,59*
CCN(CC)c1ccc(N=Cc2c[nH]c3ccccc23)cc1,-6,83*
CCc1nc(Cn2ccnc2C)no1,4,0
CC(C)c1cc(C2CCCN2Cc2ccncc2)on1 (stereo not given),-3,18
Cn1c(N2CCCC(C(=O)NCCC3=CCCCC3)C2)cc(=O)n(C)c1=O (stereo not given),0,11
C=CCNC(=O)c1nnc(N2CCCC2)c2ccccc12,-24,8
O=C(Cc1ccc(F)cc1)Nc1ncccn1,-3,17
COc1ccc(NC(=O)C2CC(=O)N(CCc3c[nH]c4ccc(Cl)cc34)C2)c(OC)c1 (stereo not given),-3,77*
O=C(Oc1ccc2c(c1)OC(=Cc1cccnc1)C2=O)c1ccc(Br)cc1,2,76*
CCN(CC)C(=O)CC(c1cc(OC)c(OC)c(OC)c1)c1c(OC)cc(OC)c2c(-c3ccccc3)cc(=O)oc12 (stereo not given),9,69*
CC(NC(=O)c1cccc(F)c1)C1CC1 (stereo not given),4,-13
COCCn1c(CC2CCN(C(=O)c3ccccc3C)C2)nc2cccnc21 (stereo not given),2,5
O=C(c1cccs1)N1CCC(c2ccn3ncc(C(=O)N4CCCCC4)c3c2)CC1,0,-2
Cc1ccccc1C1CC(c2ccc(F)cc2)Nc2nc(N)nn21 (stereo not given),1,40
Cc1ccccc1-c1nc(-c2ccc(-n3ccnc3)nc2)no1,-1,-8
